# This is a sample that favours compounds with a hit; in the whole collection about 7.5% have one here.
# ELG1 genotox: inducers of genotoxicity in HEK293T ELG1-luciferase cells; HEK293T ELG1-luciferase reporter, luminescence, 16 h; Potency, µM (series often up to 46 µM), hits mostly activators; actives 1.3% (n = 330,000); AID 504466; further: nearly all actives have a fitted effect of over 60% in size
#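 Genotoxicity was scored as increased ELG1-luciferase reporter signal, measured by ONE-Glo luminescence (30 min, room temperature). Compound or vehicle exposure of the HEK293T reporter cells lasted 16 hr at 37°C.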
# NPC1 prom act: NPC1 promoter activation. Huh7 NPC1 promoter luciferase reporter, 24 h. Potency, µM (doses to about 9.22 µM), actives largely listed as activators. actives 2.4% (n = 320,000); further: nearly all actives have a fitted effect of over 60% in size
#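 Compounds in DMSO were transferred onto Huh7 NPC1-luciferase reporter cells pre-incubated 2 h; after 24 h at 37 °C, Amplite reagent was dispensed and luminescence recorded 10 min later.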
# FLuc counter: inhibits or activates purified firefly luciferase, miR-21 counter-screen; P08659; purified FLuc, Km substrates, luminescence inhibition; Potency, µM (titrated, usually from 57.5 µM), usual class: inhibitors; actives 6.9% (n = 360,000); further: nearly all actives have a fitted effect of over 55% in size
# Target sequence (P08659 whole entry, looked up): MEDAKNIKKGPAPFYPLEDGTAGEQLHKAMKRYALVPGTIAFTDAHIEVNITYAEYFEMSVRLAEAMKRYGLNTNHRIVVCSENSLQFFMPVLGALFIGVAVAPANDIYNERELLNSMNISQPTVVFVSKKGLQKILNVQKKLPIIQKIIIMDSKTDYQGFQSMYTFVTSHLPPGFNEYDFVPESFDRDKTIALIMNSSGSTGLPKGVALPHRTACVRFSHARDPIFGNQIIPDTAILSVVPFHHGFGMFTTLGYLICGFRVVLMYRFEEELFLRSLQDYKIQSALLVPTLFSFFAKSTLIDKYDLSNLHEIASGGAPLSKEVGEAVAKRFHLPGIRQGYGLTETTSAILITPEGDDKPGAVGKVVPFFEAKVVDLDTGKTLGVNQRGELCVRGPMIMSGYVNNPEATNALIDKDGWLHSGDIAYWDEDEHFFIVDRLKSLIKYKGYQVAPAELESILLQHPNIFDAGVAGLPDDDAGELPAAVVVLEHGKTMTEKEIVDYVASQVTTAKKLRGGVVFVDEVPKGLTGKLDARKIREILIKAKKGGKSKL
#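 Purified P. pyralis luciferase, 10 nM final, with Km-level 10 uM D-luciferin and 10 uM ATP in 50 mM Tris acetate pH 7.5, 10 mM Mg acetate, 0.01% Tween-20, 0.05% BSA; 6-point qHTS titration about 60 µM downward; luminescence read.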
# SMN2 splice up: enhancers of SMN2 splice variant expression; Potency, µM (titrated, usually from 46.1 µM), hits mostly activators; HEK293 SMN2-luciferase splicing reporter, luminescence, 30-36 h; AID 1458; actives 2.8% (n = 210,000); further: nearly all actives have a fitted effect of over 55% in size
#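 HEK293 cells carry an SMN2 […]–luciferase reporter in which exon 7 inclusion puts luciferase in frame. Cells were plated 10-12 h before compound addition, then incubated 30-36 h at 37C. ONE-Glo luminescence was read; sodium butyrate at 4.5 mM final served as control.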
# Rab9 prom act: activators of Rab9 promoter | actives 2.8% (n = 320,000) | Huh7 Rab9 promoter-luciferase reporter, luminescence, 24 h | Potency, µM (series often up to 9.22 µM), usual class: activators; further: nearly all actives have a fitted effect of over 60% in size
#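 Luminescence read-out: Huh7 cells stably expressing Rab9-luciferase, treated 24 h with compound at 37 °C, then lysed with luciferase reagent for 10 min at ambient before reading.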
# A number is an active result; i = inactive; ? = inconclusive; nt = no result given; [ ] = remark or other dose. The call rests on the fitted dose curve; in most records, active means well fitted curve in the direction sought with a large enough effect; inconclusive means small, poorly fitted or top-dose-only effect, or another doubt; inactive means no such curve, though single readings can be large; an effect the other way counts as inactive or inconclusive.
SMILES,ELG1 genotox,NPC1 prom act,FLuc counter,SMN2 splice up,Rab9 prom act
Cc1csc(SCC(=O)Nc2ccc3c(c2)OCCO3)n1,?,i,21.3µM,?,?
COc1ccc(/C(C)=N/Nc2nc3ccccc3nc2C)cc1OC,i,i,3µM,nt,i
COC(=O)c1cc(=O)[nH]c(=O)[nH]1,nt,nt,nt,i[9.22 µM],nt
CC(C)c1ccc(NC(=O)c2snc3ccc(Cl)cc23)cc1,?,2.51µM,7.57µM,14.1µM,2.24µM
C=C1c2ccccc2S(=O)(=O)N(Cc2ccccc2)C1COCc1ccccc1 (configuration not stated),i,i,i,nt,i
CC1CC(C)CN(S(=O)(=O)c2ccc(C(=O)OCC(=O)NCCN3C(=O)CSC3=O)cc2)C1 (configuration not stated),i,i,i,nt,i
CC(=O)Nc1c(C)nn(-c2ccccc2)c1N1CCC(C(=O)NCc2cccc(F)c2)CC1,nt,nt,i,nt,nt
CCOC(=O)c1ccc(-n2c(C)ccc2C)cc1,i,i,i,i,i
S=C(NCCc1ccccc1)Nc1ccc(Br)cc1,i,i,19µM,20µM,?
Nc1nc(CSc2ccccc2)nc(N2CCCCC2)n1,?,?,?,20µM,?
Cc1cc(C(=O)COC(=O)CC2Sc3ccccc3NC2=O)c(C)n1-c1ccc(Br)cc1 (configuration not stated),i,i,i,i,i
Cc1ccc(CSc2nnc(CNc3ccc(F)cc3)o2)cc1,i,i,i,i,i
O=C(NCCCc1ccccc1)c1nn(-c2ccccc2)nc1CO,nt,nt,i,i,nt
O=C(CCc1nc2ccccc2s1)c1ccccc1,i,i,15µM,i,?
O=C(NCCCN1CCCC1=O)c1cc2c(s1)CCCCC2,?,i,16.9µM,nt,?
CC(C)c1nc2sc3c(SCC(=O)NCc4ccco4)ncnc3c2c2c1CCC2,i,i,i,i,i
Cc1ccn2cc(-c3cccc(NS(C)(=O)=O)c3)nc2c1,?,3.16µM,6.75µM,nt,2.51µM
Fc1cc(Br)ccc1NC(=S)Nc1ccccc1,i,?,19µM,18µM,?
C#CCn1c(=NC(=O)c2ccco2)sc2cccc(Cl)c21,?,i,i,nt,i
CC(C)(C)c1ccc(C(=O)Nc2ccc(N3CCOCC3)cc2)cc1,i,i,?,i,i
COc1ccc(CC(=O)Nc2nc(-c3cc(OC)ccc3OC)cs2)cc1,i,i,i,i,i
Cc1ccc2c(c1)sc(=NC(=O)c1cccs1)n2C,0.517µM,3.55µM,0.151µM,i,3.55µM
COc1ccc(CNc2ccc(C(=O)O)cc2)cc1,i,i,7.6µM,i,i
Cc1ccc(NC(=O)c2cc(C)no2)cc1,?,i,?,nt,i
O=C(Nc1ccc(S(=O)(=O)Nc2ncccn2)cc1)c1ccccc1NS(=O)(=O)c1ccc(F)cc1,i,i,?,i,i
SMILES,ELG1 genotox,NPC1 prom act,FLuc counter,SMN2 splice up,Rab9 prom act
O=C(NC(=S)Nc1ccc(CN2CCOCC2)cc1)c1ccc2c(c1)OCCO2,i,?,17µM,nt,i
CC(=O)Nc1cc(-c2ccc(Cl)cc2)[nH]n1,?,3.55µM,?,22.4µM,?
COc1cccc(C(=O)Nc2nnc(SCC(=O)NC3CCCC3)s2)c1,?,?,2.69µM,nt,?
CCOc1ccc(C(=O)Nc2ccccc2C(=O)O)cc1,?,0.63µM,0.95µM,8.9µM,1µM
O=C(OC1CCOC1=O)c1cc(-c2cccc(Br)c2)nc2ccccc12 (configuration not stated),i,i,?,i,i
COc1ccc(/C=C2\SC(=S)N(CC(=O)NC3C=CS(=O)(=O)C3)C2=O)cc1 (configuration not stated),i,i,1.9µM,nt,i
Cc1ccc(CC(=O)O/N=C(\N)c2ccccn2)cc1,?,4.47µM,4.78µM,nt,?
O=C(O)/C=C/C(=O)Nc1ccc(-n2nccc2C(F)(F)F)cc1,i,i,17µM,nt,i
CCOC(=O)CNc1c(-c2ccc(OC)cc2)nc2ccc(Cl)cn12,?,i,8.5µM,?,i
COc1ccccc1C(=O)Nc1nc2ccc(S(C)(=O)=O)cc2s1,i,i,?,i,?
O=C(Nc1ccc(F)cc1Cl)C1CCN(c2ncnc3c2nc2n3CCCCC2)CC1,nt,nt,i,nt,nt
Cc1cc(C)nc(N/N=C/c2ccco2)n1,i,i,?,?,i
COc1ccc(OCC(O)COc2ccc(C(=O)O)cc2)cc1 (configuration not stated),i,i,15µM,i,i
COc1ccc(N2C(=S)NC3N2C(=S)NC3(C)c2ccccc2)cc1 (configuration not stated),?,i,?,?,3.98µM
Cc1nc2sc(-c3ccccc3)nn2c(=O)c1Br,?,3.2µM,8.5µM,5.6µM,2.2µM
CC(C)(C)c1ccc(-c2nc(C=O)c3ccccn23)cc1,i,i,15µM,i,i
COC(=O)C1=C(CS(=O)(=O)c2cc(OC)ccc2OC)NC(=O)NC1c1ccc(O)c(OC)c1 (configuration not stated),i,i,i,nt,i
O=C(c1ccco1)N1CCN(S(=O)(=O)c2cccc(C(F)(F)F)c2)CC1,i,i,i,i,i
O=C(Cn1c(SCc2ccccc2F)nc2cccnc21)Nc1ccc(F)c(Cl)c1,nt,nt,27µM,nt,nt
CC(=O)c1ccc(OCCOc2ccc(Cl)c3cccnc23)cc1,i,i,i,i,i
O=C(Nc1ccc(Cl)c(Cl)c1)c1ccccc1,?,3.2µM,3.8µM,nt,1.6µM
O=C(CSc1nnc(-c2cccs2)o1)OCc1ccccc1,i,i,i,i,i
Cc1cccc(NC(=O)Nc2ccc(C#N)cc2)n1,i,i,i,11µM,i
Cc1c(C(=O)OCC(C)(C)CN(C)C)oc2ccccc12,?,i,19µM,i,i
CCOC(=O)c1cnc(-n2nc(C)cc2C)nc1NC1CCCC1,i,i,i,nt,i
COc1ccc(S(=O)(=O)Nc2cccc3c2O[C@H](CN(C)S(=O)(=O)c2ccccc2)[C@@H](C)CN([C@H](C)CO)C3=O)cc1,i,nt,nt,nt,nt
CCCOc1ncnc2c1[nH]c1ccccc12,i,i,17µM,i,i
O=C(Nc1ccc(S(=O)(=O)C(F)F)cc1)c1ccc2c(=O)n3c(nc2c1)CCC3,i,i,i,nt,i
